Experimental data from PubChem BioAssay (NCATS).
Records with an inconclusive call do not appear. Active and inactive are the calls of the source. Unless noted, calls follow the shape of the dose curve; as a rule, active = well fitted curve in the direction sought with a large enough effect; inconclusive = small, poorly fitted or top-dose-only effect, or another doubt; inactive = no such curve, though single readings can be large; an effect the other way counts as inactive or inconclusive.

Tests used:
[1] = target: Lysosomal acid glucosylceramidase (Homo sapiens) (UniProt P04062); assay: Glucocerebrosidase-p2 (AID 348; in the data active = potency below about 10 µM; also: potency is read from the fitted curve at half-maximal effect); conditions: purified GBA, blue fluorogenic substrate, 40 min
In short: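 Compounds titrated from 0.6 nM upwards against 0.2 nM enzyme in pH 5.9 citric acid/KH2PO4, taurocholate, tween-20; blue fluorogenic substrate 80 uM, 40 min room temperature, stopped and read Ex 365/Em 440 for AC50.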

[2] = AP1 Signaling Pathway (AID 357; active = well fitted curve in either direction with a large enough effect, not every such curve was filed as active;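 also: ME-180 reporter cells stimulated with EGF at its EC50 level; % is scaled to controls: 0 for no effect and ±100 for the full control effect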); conditions: ME-180 AP-1-bla reporter, EGF-induced, beta-lactamase ratio, 5 h; at 7.69 µM (top of the series) unless noted
In short: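 In this screen, ME-180 cells in Opti-MEM with 0.5% dialyzed FBS received EC50 EGF and compound titrations for 5 h. AP-1 reporter beta-lactamase was detected via CCF4 ratio, giving AC50 for positive and negative modulators.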

[3] = target: Cytochrome P450 1A2 (Homo sapiens) (UniProt P05177); assay: p450-cyp1a2 (AID 410; calls by dose curve; also: potency is read from the fitted curve at half-maximal effect); conditions: recombinant CYP1A2, luciferin-ME demethylation, luminescence; series mostly up to 57 µM
In short: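 Human CYP1A2 (20nM) demethylated Luciferin-ME at its Km (100uM) in 100mM KPO4. After 10 min compound preincubation, NADPH regeneration ran the reaction 60 min at room temperature. Luciferin was read by luminescence, normalized to 57 uM furafylline.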

[4] = NFAT Signaling Pathway (AID 444; active = well fitted curve in either direction with a large enough effect, not every such curve was filed as active;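 also: carbachol stimulus at about its EC50 of 1 µM final; % is scaled to controls: 0 for no effect and ±100 for the full control effect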); conditions: Jurkat NFAT-bla M1, carbachol, beta-lactamase ratio, 5 h; at 7.69 µM (top of the series) unless noted
In short: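 Read-out: CCF4 FRET ratio (460 nm/530 nm) after 1 h RT dye loading, used for %activity and AC50 from titration series. Cells: Jurkat NFAT-β-lactamase/M1 line, treated with compound plus 1 uM carbachol for 5 h, 37 °C.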

[5] = Stat Signaling Pathway (AID 446; active = well fitted curve in either direction with a large enough effect, not every such curve was filed as active;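 also: ME-180 cervical cancer cells given 40 pM IL-6 alongside compound; SIE-controlled beta-lactamase reporter measured as 460/530 nm FRET emission ratio; % is scaled to controls: 0 for no effect and ±100 for the full control effect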); conditions: ME-180 SIE beta-lactamase reporter, IL-6 stimulated, 5 h; at 7.69 µM (top of the series) unless noted
In short: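 Screening format detects activators and inhibitors alike: ME-180 SIE-bla cells stimulated at 40 pM IL-6 for 5 hrs with compound, then dual-emission beta-lactamase read at 405 nm excitation.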

[6] = target: Glucocorticoid receptor (Homo sapiens) (UniProt P04150); assay: GR-GFP Redistribution (AID 450;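 active = compounds whose dose series gives a full or clear partial fitted curve of increased nuclear translocation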; also: potency is read from the fitted curve at half-maximal effect); conditions: U2OS GR-GFP nuclear translocation, laser cytometry, 2 h
[7] = target: Glucocorticoid receptor (Homo sapiens) (UniProt P04150); assay: GR-EFC Redistribution (AID 451; calls by dose curve; also: potency is read from the fitted curve at half-maximal effect); conditions: CHO-K1 GR-EFC translocation, beta-gal luminescence, 2 h
In short: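 Translocation of GR-ED fusion to nuclear EA restores b-gal, read by luminescence after 1 h room-temperature detection. Engineered CHO-K1 biosensor cells, 1,000/well, exposed 2 h at 37 C to titrations up to 46 uM final.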

[8] = target: Mitogen-activated protein kinase 10 (Mus musculus) (UniProt Q61831); assay: JNK3 AlphaScreen Assay (AID 530; active = well fitted curve in either direction with a large enough effect, not every such curve was filed as active;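 also: kinase came from lysate of stimulated human HepG2 cells; signal reports phosphorylation of biotinylated GST-cJun 1-79 at Ser73 with 10 µM ATP; % is scaled to controls: 0 for no effect and ±100 for the full control effect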); conditions: JNK3 lysate, c-Jun phosphorylation; series mostly up to 57.1 µM
In short: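 Room-temperature AlphaScreen kinase assay; pre-activated HepG2 lysate as JNK3 source, biotin-GST-cJun(1-79) substrate, 10 uM ATP, compound 15 min preincubation.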

[9] = target: 3',5'-cyclic-AMP phosphodiesterase 4B (Homo sapiens) (UniProt Q07343); assay: qHTS Assay for Inhibitors of PDE-IV (AID 607; active = well fitted activation curve with a large enough effect in the main read-out, with a control signal flat, not every such curve was filed as active; also: % of control where 0% means no effect); conditions: HEK293 ACTOne CNG channel cells, membrane potential fluorescence; series mostly up to 22.9 µM
In short: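 The readout is membrane depolarisation from a cAMP-sensing CNG channel, detected with a potential dye at ex 535/em 590. Cells were HEK293-derived (endogenous PDE-IV) at 1000 cells/well, titrated up to 22.9 uM final.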

[10] = target: Cytochrome P450 3A4 (Homo sapiens) (UniProt P08684); assay: qHTS Assay for Activators of Cytochrome P450 3A4 (AID 885); conditions: recombinant CYP3A4, Luciferin-PPXE luminescence, 60 min; series mostly up to 57.1 µM; also: nearly all actives have a fitted effect of over 65% in size; also: potency is read from the fitted curve at half-maximal effect
In short: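 Steps: enzyme/substrate mix dispensed; compound added, 10 min RT; NADPH regeneration solution added, 60 min RT; luciferin detection buffer stops reaction; 20 min later luminescence measured.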

[11] = qHTS Assay for Identification of Small Molecule Agonists for Hypoxia Response Element Signaling Pathway (AID 914; active = well fitted activation curve with a large enough effect in the signal ratio, with a control signal flat, not every such curve was filed as active; the % refers to the signal ratio; also: % of control where 0% means no effect); conditions: ME-180 (cervical carcinoma) HRE-bla reporter, beta-lactamase ratio, CoCl2, 17 h; activation: stronger effect = higher value
In short: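 Positive modulation of EC50 CoCl2-induced hypoxia response element signaling is measured in ME-180 cells with a beta-lactamase reporter. Compounds are titrated, incubation runs 17 hours, and %Activity derives from the blue/green ratio.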

[12] = qHTS Assay for Lipid Storage Modulators (AID 1519; calls by dose curve); conditions: Drosophila S3 cells, BODIPY lipid droplet/cell ratio, laser cytometry, cells loaded with oleic acid; for activity change, negative = inhibition: at 57.5 µM (top of the series)
In short: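 Cells seeded at 5,000 per well were treated with compounds over a concentration series and loaded with oleic acid (400 uM, as added). Lipid droplet fluorescence (488 nm excitation, 500-530 nm channel) was read by laser-scanning cytometry and normalized to 20 uM Triacsin C.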

[13] = target: Dual specificity protein kinase CLK4 (Homo sapiens) (UniProt Q9HAZ1); assay: qHTS Assay for Inhibitors of CDC-like Kinase 4 (Kinase-Glo Assay) (AID 1770); conditions: recombinant Clk4, Kinase-Glo ATP depletion luminescence; series mostly up to 66.7 µM; also: % is scaled to controls: 0 for no effect and ±100 for the full control effect; nearly all actives have a fitted effect of over 65% in size
In short: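 Recombinant human Clk4 (25 nM) phosphorylated RS repeat peptide (100 uM) with 1 uM ATP in Tris pH 7.5/MgCl2/EGTA/DTT/Triton buffer for 4.5 h at room temperature. Residual ATP was quantified by Kinase-Glo luciferase luminescence.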

[14] = target: Dual specificity protein kinase CLK4 (Homo sapiens) (UniProt Q9HAZ1); assay: qHTS Assay for Inhibitors of CDC-like Kinase 4 (ADP-Glo Assay) (AID 1771); conditions: recombinant CLK4, ADP-Glo luminescence; series mostly up to 80 µM; also: % is scaled to controls: 0 for no effect and ±100 for the full control effect; nearly all actives have a fitted effect of over 70% in size
In short: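 Clk4 (25 nM) was incubated 1 hr at room temperature with 100 uM RS repeat peptide and 1 uM ATP in buffer with 2 mM MgCl2, 0.5 mM EGTA, 2.5 mM DTT. ADP formed was quantified by ADP-Glo luminescence.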

[15] = target: Dual specificity protein kinase CLK4 (Homo sapiens) (UniProt Q9HAZ1); assay: qHTS Assay for Inhibitors of CDC-like Kinase 4 (ADP-FP Assay) (AID 1795); conditions: Transcreener ADP fluorescence polarization; series mostly up to 50 µM; also: % is scaled to controls: 0 for no effect and ±100 for the full control effect; nearly all actives have a fitted effect of over 60% in size
In short: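 Recombinant human Clk4 (6.25 nM) phosphorylated RS repeat peptide (100 uM) with 1 uM ATP in Tris pH 7.5/MgCl2/EGTA/DTT/Triton buffer for one hour. ADP was quantified by Transcreener competitive fluorescence polarization against an ADP calibration curve.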

[16] = target: Ubiquitin carboxyl-terminal hydrolase 1 (Homo sapiens) (UniProt O94782); assay: Inhibitors of USP1/UAF1: Pilot qHTS (AID 504865); conditions: purified USP1/UAF1, Ub-rhodamine cleavage fluorescence; series mostly up to 54.9 µM;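 also: rhodamine fluorescence freed from ubiquitin-rhodamine substrate followed over time; top concentration of the series differs between compounds; % is scaled to controls: 0 for no effect and ±100 for the full control effect; nearly all actives have a fitted effect of over 35% in size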
In short: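 USP1/UAF1 complex (1nM) preincubated with compound 15 min at room temperature, then Ub-Rho substrate (150nM final) added. Fluorescence read kinetically at 480/540 nm, 6 reads every 60 seconds. Buffer: 50mM HEPES pH 7.8, 0.5mM EDTA, 0.1 mg/ml BSA, 1mM TCEP, 0.01% Tween-20.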

[17] = Primary qHTS for small molecule stabilizers of the endoplasmic reticulum resident proteome: Secreted ER Calcium Modulated Protein (SERCaMP) assay (AID 1508630); conditions: SH-SY5Y GLuc-SERCaMP (Gaussia luciferase released on ER calcium loss) secretion, thapsigargin, luminescence; series mostly up to 38.4 µM; also: % is scaled to controls: 0 for no effect and ±100 for the full control effect
In short: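 GLuc-SERCaMP-expressing SH-SY5Y cells, pretreated 16 h with compound, are challenged with thapsigargin to empty ER calcium stores; after 4 h, coelenterazine is added directly to the medium and luminescence is imaged.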

[18] = target: Cytochrome P450 3A4 (Homo sapiens) (UniProt P08684); assay: qHTS Assay for Inhibitors and Substrates of Cytochrome P450 3A4 (AID 884); conditions: recombinant CYP3A4, Luciferin-PPXE luminescence; series mostly up to 57.1 µM; also: nearly all actives have a fitted effect of over 50% in size; also: potency is read from the fitted curve at half-maximal effect
In short: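 20 nM human CYP3A4 with 25 uM Luciferin-PPXE (at KM) in 200 mM KPO4, preincubated 10 min with compound; NADPH regeneration started a 60 min RT reaction. Luciferin detected by luminescence, normalized to 57 uM ketoconazole as full inhibition.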

[19] = target: Cytochrome P450 2C19 (Homo sapiens) (UniProt P33261); assay: qHTS Assay for Inhibitors and Substrates of Cytochrome P450 2C19 (AID 899); conditions: recombinant CYP2C19, luciferin-H EGE luminescence; series mostly up to 57.1 µM; also: potency is read from the fitted curve at half-maximal effect; nearly all actives have a fitted effect of over 60% in size
In short: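 5nM enzyme + 10uM Luciferin-H EGE (=KM), 50mM KPO4; cpd pin-transferred, 10 min 37C; NADPH regen, 60 min 37C; stopped w/ luciferin detection reagent, 20 min; luminescence. Normalized to 57uM ketoconazole (AC100).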

[20] = measured here: cell count channel max response
[21] = measured here: lipid channel max response

Sequence of 3',5'-cyclic-AMP phosphodiesterase 4B (Homo sapiens) (Q07343 whole entry, looked up): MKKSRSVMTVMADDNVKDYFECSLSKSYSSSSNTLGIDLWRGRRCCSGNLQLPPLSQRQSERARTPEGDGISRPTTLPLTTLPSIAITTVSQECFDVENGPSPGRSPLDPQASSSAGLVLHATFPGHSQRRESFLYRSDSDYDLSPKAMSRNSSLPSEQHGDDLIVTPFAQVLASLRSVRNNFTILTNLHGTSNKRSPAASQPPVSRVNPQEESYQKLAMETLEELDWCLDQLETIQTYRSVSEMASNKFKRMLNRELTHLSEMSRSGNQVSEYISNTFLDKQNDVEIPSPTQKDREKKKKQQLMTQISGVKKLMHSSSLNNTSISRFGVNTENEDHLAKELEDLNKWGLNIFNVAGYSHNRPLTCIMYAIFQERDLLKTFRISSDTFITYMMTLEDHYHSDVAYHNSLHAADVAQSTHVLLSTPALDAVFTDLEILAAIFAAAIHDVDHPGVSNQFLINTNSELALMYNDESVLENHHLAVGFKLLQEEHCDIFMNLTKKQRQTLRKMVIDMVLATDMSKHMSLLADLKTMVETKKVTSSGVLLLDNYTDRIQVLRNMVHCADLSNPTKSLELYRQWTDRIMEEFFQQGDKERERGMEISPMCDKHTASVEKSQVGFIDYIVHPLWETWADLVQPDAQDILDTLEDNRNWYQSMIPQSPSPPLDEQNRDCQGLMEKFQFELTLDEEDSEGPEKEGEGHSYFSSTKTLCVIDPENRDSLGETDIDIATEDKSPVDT
Sequence of Glucocorticoid receptor (Homo sapiens) (P04150 whole entry, looked up, the tested form may be a part): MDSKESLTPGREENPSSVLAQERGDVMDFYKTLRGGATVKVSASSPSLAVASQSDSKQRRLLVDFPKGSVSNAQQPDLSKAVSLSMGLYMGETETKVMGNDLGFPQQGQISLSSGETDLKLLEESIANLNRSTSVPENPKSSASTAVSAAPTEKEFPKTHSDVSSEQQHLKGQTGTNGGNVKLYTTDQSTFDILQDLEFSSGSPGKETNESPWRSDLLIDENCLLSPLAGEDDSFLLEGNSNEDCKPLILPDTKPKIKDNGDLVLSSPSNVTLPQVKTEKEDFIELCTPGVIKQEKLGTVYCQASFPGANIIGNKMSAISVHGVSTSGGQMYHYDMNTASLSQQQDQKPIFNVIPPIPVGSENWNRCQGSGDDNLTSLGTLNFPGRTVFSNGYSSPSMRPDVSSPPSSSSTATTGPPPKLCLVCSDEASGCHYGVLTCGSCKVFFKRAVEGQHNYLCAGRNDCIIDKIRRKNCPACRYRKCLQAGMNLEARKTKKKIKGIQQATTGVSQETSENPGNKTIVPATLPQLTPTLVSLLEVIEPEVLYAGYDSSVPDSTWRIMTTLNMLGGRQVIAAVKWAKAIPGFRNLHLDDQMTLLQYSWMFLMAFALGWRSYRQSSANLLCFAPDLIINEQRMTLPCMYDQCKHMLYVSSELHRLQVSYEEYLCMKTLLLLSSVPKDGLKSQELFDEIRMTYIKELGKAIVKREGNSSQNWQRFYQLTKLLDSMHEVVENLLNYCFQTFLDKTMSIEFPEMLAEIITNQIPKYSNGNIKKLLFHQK
Sequence of Cytochrome P450 3A4 (Homo sapiens) (P08684 whole entry, looked up): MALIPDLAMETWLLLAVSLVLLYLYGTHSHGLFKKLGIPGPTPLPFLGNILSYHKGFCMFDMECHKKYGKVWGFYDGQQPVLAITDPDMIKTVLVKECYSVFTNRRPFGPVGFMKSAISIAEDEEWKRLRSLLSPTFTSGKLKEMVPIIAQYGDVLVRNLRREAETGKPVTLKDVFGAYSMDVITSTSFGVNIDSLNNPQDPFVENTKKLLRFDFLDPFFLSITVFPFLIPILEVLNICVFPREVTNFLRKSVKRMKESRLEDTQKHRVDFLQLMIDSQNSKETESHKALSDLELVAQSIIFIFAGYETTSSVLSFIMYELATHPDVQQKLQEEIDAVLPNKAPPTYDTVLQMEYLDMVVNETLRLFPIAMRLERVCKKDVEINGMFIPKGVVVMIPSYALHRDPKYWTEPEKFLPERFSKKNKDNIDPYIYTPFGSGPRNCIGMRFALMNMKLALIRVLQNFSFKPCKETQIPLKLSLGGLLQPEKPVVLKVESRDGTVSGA
Sequence of Cytochrome P450 1A2 (Homo sapiens) (P05177 whole entry, looked up): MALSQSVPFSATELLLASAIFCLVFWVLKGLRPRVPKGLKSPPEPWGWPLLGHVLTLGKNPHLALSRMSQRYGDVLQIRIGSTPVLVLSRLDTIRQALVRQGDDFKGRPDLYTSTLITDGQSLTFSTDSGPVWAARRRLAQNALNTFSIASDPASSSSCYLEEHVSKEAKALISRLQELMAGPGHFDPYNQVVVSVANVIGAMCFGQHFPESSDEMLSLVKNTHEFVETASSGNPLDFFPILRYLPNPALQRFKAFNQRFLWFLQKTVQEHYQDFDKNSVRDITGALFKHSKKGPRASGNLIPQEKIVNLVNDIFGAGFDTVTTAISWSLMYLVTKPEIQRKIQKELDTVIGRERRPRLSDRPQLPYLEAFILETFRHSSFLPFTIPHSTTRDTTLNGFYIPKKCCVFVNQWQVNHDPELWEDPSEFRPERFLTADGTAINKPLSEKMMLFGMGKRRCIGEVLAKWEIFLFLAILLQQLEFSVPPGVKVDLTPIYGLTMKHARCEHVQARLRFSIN
Sequence of Lysosomal acid glucosylceramidase (Homo sapiens) (P04062 whole entry, looked up): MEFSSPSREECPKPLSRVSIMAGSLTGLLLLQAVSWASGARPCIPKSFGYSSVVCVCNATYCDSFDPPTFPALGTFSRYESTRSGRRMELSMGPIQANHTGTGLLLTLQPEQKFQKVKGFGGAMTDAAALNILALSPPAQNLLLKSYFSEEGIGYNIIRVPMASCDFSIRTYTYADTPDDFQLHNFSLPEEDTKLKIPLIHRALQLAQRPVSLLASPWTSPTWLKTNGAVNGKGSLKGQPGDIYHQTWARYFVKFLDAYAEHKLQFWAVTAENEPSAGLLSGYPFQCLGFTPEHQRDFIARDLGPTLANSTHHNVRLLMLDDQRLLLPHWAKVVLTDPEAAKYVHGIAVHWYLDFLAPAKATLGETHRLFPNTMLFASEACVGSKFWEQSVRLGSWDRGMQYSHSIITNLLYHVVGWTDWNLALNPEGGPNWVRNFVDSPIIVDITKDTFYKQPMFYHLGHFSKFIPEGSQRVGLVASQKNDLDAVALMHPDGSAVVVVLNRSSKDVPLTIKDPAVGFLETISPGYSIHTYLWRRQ
Sequence of Ubiquitin carboxyl-terminal hydrolase 1 (Homo sapiens) (O94782 whole entry, looked up): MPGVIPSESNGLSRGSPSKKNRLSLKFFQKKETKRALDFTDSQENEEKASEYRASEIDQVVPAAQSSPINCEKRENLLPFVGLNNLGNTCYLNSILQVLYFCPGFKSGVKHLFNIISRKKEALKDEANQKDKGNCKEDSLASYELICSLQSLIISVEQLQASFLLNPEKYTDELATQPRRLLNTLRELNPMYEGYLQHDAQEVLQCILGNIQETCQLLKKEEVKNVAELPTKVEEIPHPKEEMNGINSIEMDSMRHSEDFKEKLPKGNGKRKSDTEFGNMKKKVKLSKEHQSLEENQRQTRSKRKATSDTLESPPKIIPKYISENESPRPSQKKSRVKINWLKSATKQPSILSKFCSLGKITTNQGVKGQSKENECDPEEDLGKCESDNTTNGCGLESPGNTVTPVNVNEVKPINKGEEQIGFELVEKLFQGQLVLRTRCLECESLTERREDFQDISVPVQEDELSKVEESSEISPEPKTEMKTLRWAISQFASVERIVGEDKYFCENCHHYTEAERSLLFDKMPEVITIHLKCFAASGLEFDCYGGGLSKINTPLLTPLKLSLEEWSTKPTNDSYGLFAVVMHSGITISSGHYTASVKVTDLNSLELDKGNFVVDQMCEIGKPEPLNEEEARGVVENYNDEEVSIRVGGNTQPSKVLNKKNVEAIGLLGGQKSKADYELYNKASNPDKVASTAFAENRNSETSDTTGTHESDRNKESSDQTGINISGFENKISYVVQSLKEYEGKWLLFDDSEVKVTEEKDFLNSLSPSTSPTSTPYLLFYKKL
Sequence of Dual specificity protein kinase CLK4 (Homo sapiens) (Q9HAZ1 whole entry, looked up): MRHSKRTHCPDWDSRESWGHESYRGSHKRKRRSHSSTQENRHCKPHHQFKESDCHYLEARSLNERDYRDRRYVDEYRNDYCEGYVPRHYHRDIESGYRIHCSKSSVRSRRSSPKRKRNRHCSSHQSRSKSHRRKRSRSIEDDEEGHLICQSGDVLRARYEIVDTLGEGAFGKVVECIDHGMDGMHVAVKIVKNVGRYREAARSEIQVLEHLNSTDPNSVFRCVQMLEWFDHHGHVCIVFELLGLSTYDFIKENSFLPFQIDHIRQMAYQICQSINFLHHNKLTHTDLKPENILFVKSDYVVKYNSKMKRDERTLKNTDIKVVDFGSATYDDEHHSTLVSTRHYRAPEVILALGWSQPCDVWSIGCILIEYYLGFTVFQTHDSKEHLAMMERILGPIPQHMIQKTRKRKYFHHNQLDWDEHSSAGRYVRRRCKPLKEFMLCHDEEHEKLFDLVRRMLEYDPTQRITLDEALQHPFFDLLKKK
Sequence of Cytochrome P450 2C19 (Homo sapiens) (P33261 whole entry, looked up): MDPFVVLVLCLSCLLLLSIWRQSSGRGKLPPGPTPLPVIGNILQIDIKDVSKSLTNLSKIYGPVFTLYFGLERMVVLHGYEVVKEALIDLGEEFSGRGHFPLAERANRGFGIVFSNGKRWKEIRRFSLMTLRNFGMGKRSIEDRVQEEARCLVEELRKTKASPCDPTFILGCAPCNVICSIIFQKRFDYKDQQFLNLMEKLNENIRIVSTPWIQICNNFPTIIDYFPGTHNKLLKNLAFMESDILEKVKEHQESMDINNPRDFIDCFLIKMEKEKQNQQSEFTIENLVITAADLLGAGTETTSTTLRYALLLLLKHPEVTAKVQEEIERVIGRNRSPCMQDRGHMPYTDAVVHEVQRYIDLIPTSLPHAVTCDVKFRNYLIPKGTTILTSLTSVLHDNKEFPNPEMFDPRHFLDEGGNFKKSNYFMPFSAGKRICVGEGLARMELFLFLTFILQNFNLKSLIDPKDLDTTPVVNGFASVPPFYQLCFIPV

COCCn1c(=O)c(-c2ccccc2)nc2cnc(OC)nc21
16.8%: max response [12, 20]
active: Potency [3] 1 µM
inactive: Potency [1] > 11.4 µM | activity change, negative = inhibition [2] -2.69% | activity change, negative = inhibition [4] -14.5% | activity, negative = inhibition [5] -12.2% | Potency [6] > 9.22 µM | Potency [7] > 46 µM | outcome [8] | Potency [9] | Potency [10] | activation [11] -14.2% | activity change, negative = inhibition [12] 5.61% | Potency [13] | Potency [14] | Potency [15] | Potency [16] | Potency [17]
21.9%: max response [12, 21]

FC(F)(F)c1ccccc1-c1cc(NCc2ccccc2)ncn1
inactive: Potency [1] > 11.4 µM | activity change, negative = inhibition [2] -15.2% | activity change, negative = inhibition [4] -0.248% | activity, negative = inhibition [5] 4.93% | Potency [6] > 46 µM | Potency [7] > 46 µM | outcome [8] | Potency [18] | activity change, negative = inhibition [12] 5.85% | Potency [13] | Potency [14] | Potency [15] | Potency [17]
14.8%: max response [12, 20]
20.1%: max response [12, 21]
active: Potency [3] 12.6 µM | Potency [10] 10 µM

Cn1c(=O)c(-c2cccs2)nc2cnc(OCc3ccccc3)nc21
20.6%: max response [12, 20]
inactive: Potency [1] > 11.4 µM | activity change, negative = inhibition [2] 16% | activity change, negative = inhibition [4] 22.3% | Potency [6] > 9.22 µM | Potency [7] > 46 µM | outcome [8] | Potency [9] | activity change, negative = inhibition [12] 6.88% | Potency [13] | Potency [14] | Potency [15] | Potency [16] | Potency [17]
29.6%: max response [12, 21]
active: Potency [3] 7.94 µM

Cc1ccccc1-c1cncnc1NCc1cccs1
15.6%: max response [12, 21]
11.6%: max response [12, 20]
inactive: Potency [1] > 11.4 µM | activity change, negative = inhibition [2] 1.41% | activity change, negative = inhibition [4] 2.62% | activity, negative = inhibition [5] 3.53% | Potency [6] > 46 µM | Potency [7] > 46 µM | outcome [8] | Potency [10] | activity change, negative = inhibition [12] 5.75% | Potency [13] | Potency [14] | Potency [15] | Potency [16] | Potency [17]
active: Potency [3] 3.16 µM | Potency [18] 0.501 µM | Potency [19] 0.794 µM

CN1CCN(c2ncncc2-c2ccc(C(=O)N(C)C)cc2)CC1
inactive: Potency [1] > 11.4 µM | activity change, negative = inhibition [2] 14.8% | activity change, negative = inhibition [4] 4.17% | Potency [6] > 46 µM | Potency [7] > 46 µM | outcome [8] | Potency [9] | Potency [10] | activity change, negative = inhibition [12] 1.02% | Potency [13] | Potency [14] | Potency [15] | Potency [16] | Potency [17]
12.3%: max response [12, 20]
active: Potency [3] 15.8 µM
11.3%: max response [12, 21]
